Experimental data published in PubChem BioAssay (Tox21).
Where “and” joins values, the source holds several entries; their conditions need not be identical. Identical values can stand only once. Inconclusive results are not listed. Entries that show only a call come without a potency. The source holds several records for some structures; these can differ, active in one and inactive in another. Calls of active or inactive are those of the source. Calls follow the shape of the dose curve; as a rule, active = well fitted curve in the direction sought with a large enough effect in the repeat runs; inconclusive = weak or mixed curves; inactive = no such curve, though single readings can be large; an effect the other way counts as inactive or inconclusive.

How the values were obtained:
[1] = qHTS RealTime-Glo MT Cell Viability Assay in HEK293 cells - 16 hour (AID 1224872); also: nearly all actives have a fitted effect of over 50% in size; also: potency is read from the fitted curve at half-maximal effect
Summary of the method: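 Assay medium contained NanoLuc luciferase plus cell-permeant prosubstrate, added with HEK293 cells at 600 cells/well. After 5 h at 37 C/5% CO2 compounds were added; plates stayed at 37 C for 40 h with serial luminescence reads.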

[2] = qHTS RealTime-Glo MT Cell Viability Assay in HepG2 cells - 8 hour (AID 1224873); also: nearly all actives have a fitted effect of over 55% in size; also: potency is read from the fitted curve at half-maximal effect
Summary of the method: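 HepG2 cells (600/well) mixed with RealTime-Glo MT reagent, settled 5 h at 37 C/5% CO2 before compound addition. Nonlytic NanoLuc luminescence from viable-cell prosubstrate reduction read repeatedly during 40 h treatment at 37 C.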

[3] = qHTS RealTime-Glo MT Cell Viability Assay in HEK293 cells - 40 hour (AID 1224874); details: RealTime-Glo luminescence; max response: stronger effect = lower value; also: nearly all actives have a fitted effect of over 50% in size; also: potency is read from the fitted curve at half-maximal effect
Summary of the method: (§1)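 Kinetic, non-lysing viability readout. Seed HEK293 (600/well) with reagent, incubate 5 h at 37 C/5% CO2, pin 23 nL compound in DMSO, incubate at 37 C, read luminescence at 0, 8, 16, 24, 32, 40 h.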

[4] = A CellTox Green Cytotoxicity Assay to monitor cytotoxicity in HEK293 cells - 24 hour (AID 1224875); also: nearly all actives have a fitted effect of over 45% in size; also: potency is read from the fitted curve at half-maximal effect
Summary of the method: (§2)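 Real-time, in one plate: 600 HEK293 cells/well with dead-cell DNA dye, pinned compound after 5 h, 37 C incubation over 40 h; viable cells give no appreciable fluorescence.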

[5] = A CellTox Green Cytotoxicity Assay to monitor cytotoxicity in HepG2 cells - 16 hour (AID 1224876); also: nearly all actives have a fitted effect of over 45% in size; also: potency is read from the fitted curve at half-maximal effect
Summary of the method: (§3)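 Cytotoxicity was tracked as dead-cell DNA fluorescence in HepG2 cells treated with test compounds at 37 C; each time-point value comes from one kinetic series spanning 0, 8, 16, 24, 32 and 40 h.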

[6] = qHTS RealTime-Glo MT Cell Viability Assay in HepG2 cells - 32 hour (AID 1224877); also: nearly all actives have a fitted effect of over 55% in size; also: potency is read from the fitted curve at half-maximal effect
Summary of the method: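 qHTS, HepG2, 600 cells/well, RealTime-Glo (NanoLuc + prosubstrate) added with cells; 5 h preincubation; DMSO compound addition; 37 C; luminescence at 0/8/16/24/32/40 h.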

[7] = A CellTox Green Cytotoxicity Assay to monitor cytotoxicity in HepG2 cells - 24 hour (AID 1224878); also: nearly all actives have a fitted effect of over 45% in size; also: potency is read from the fitted curve at half-maximal effect
Summary of the method: as §3

[8] = A CellTox Green Cytotoxicity Assay to monitor cytotoxicity in HepG2 cells - 40 hour (AID 1224879); also: nearly all actives have a fitted effect of over 40% in size; also: potency is read from the fitted curve at half-maximal effect
Summary of the method: as §3

[9] = qHTS RealTime-Glo MT Cell Viability Assay in HEK293 cells - 0 hour (AID 1224880); also: top concentration of the series differs between compounds; nearly all actives have a fitted effect of over 45% in size
Summary of the method: as §1

[10] = A CellTox Green Cytotoxicity Assay to monitor cytotoxicity in HEK293 cells - 32 hour (AID 1224881); also: nearly all actives have a fitted effect of over 40% in size; also: potency is read from the fitted curve at half-maximal effect
Summary of the method: as §2

| Compound | Potency [1] | Potency [2] | max response [3] | Potency [4] | Potency [5] | Potency [6] | Potency [7] | Potency [8] | Potency [9] | Potency [10] | Potency [3] |
| --- | --- | --- | --- | --- | --- | --- | --- | --- | --- | --- | --- |
| CCN(CCN)c1cccc(C)c1 | inactive | inactive | -16.9% (inactive) and 1.24% (inactive) | inactive | inactive | inactive | inactive | inactive | inactive | inactive | – |
| CCc1oc2ccccc2c1C(=O)c1cc(I)c(O)c(I)c1 | inactive | inactive | -23.8% (inactive) | inactive | inactive | inactive | inactive | inactive | inactive | inactive | – |
| CN(C)c1ccc(C(=C2C=CC(=[N+](C)C)C=C2)c2ccc(N(C)C)cc2)cc1 | 6.88 µM (active) and 19.5 µM (active) and 7.56 µM (active) | 19.4 µM (active) and 24.5 µM (active) | – | inactive | 10.9 µM (active) and inactive | 30.7 µM (active) and 24.5 µM (active) and 21.3 µM (active) | 10.9 µM (active) and 12.3 µM (active) and 19 µM (active) | 10.9 µM (active) and 12.3 µM (active) and 21.3 µM (active) | inactive | inactive | 1.73 µM (active) and 4.9 µM (active) and 1.69 µM (active) |
| O=C(O)c1cccc(C(F)(F)F)c1 | inactive | inactive | -0.78% (inactive) | inactive | inactive | inactive | inactive | inactive | inactive | inactive | – |
| Nc1ccc(NCCO)c([N+](=O)[O-])c1 | inactive | inactive | 0.226% (inactive) | inactive | inactive | inactive | inactive | inactive | inactive | inactive | – |
| CCC(C)[O-].CCC(C)[O-].CCOC(=O)/C=C(/C)[O-].[Al+3] | inactive | inactive | 0.788% (inactive) | inactive | inactive | inactive | inactive | inactive | inactive | inactive | – |
| FC(F)(F)c1cccc(Cl)c1 | inactive | inactive | -5.72% (inactive) | inactive | inactive | inactive | inactive | inactive | inactive | inactive | – |
| CCCCCCCCCCOC(=O)c1ccccc1C(=O)OCCCCCCCC | inactive | inactive | 1.51% (inactive) | inactive | inactive | inactive | inactive | inactive | inactive | inactive | – |
| CC1=CCC(=C(C)C)CC1 | inactive | inactive | -2.74% (inactive) | inactive | inactive | inactive | inactive | inactive | inactive | inactive | – |
| CC(C)(C)C1CCC(=O)CC1 | inactive | inactive | 0.275% (inactive) | inactive | inactive | inactive | inactive | inactive | inactive | inactive | – |
| Cc1cc(-n2nc3ccc(Cl)cc3n2)c(O)c(C(C)(C)C)c1 | inactive | inactive | -5.47% (inactive) | inactive | inactive | inactive | inactive | inactive | inactive | inactive | – |
| CCCCCCOC(=O)C(C)CC (stereo not drawn) | inactive | inactive | -1.46% (inactive) | inactive | inactive | inactive | inactive | inactive | inactive | inactive | – |
| COc1ccc(-c2coc3cc(O)ccc3c2=O)cc1 | inactive | inactive | -10.2% (inactive) | inactive | inactive | inactive | inactive | inactive | inactive | inactive | – |
| CCc1ccc(Br)cc1 | inactive | inactive | 5.1% (inactive) | inactive | inactive | inactive | inactive | inactive | inactive | inactive | – |
| Cc1cccc2cccnc12 | inactive | inactive | 0.538% (inactive) | inactive | inactive | inactive | inactive | inactive | inactive | inactive | – |
| C=C(CC)C(=O)c1ccc(OCC(=O)O)c(Cl)c1Cl | inactive | inactive | -6.17% (inactive) and 15.5% (inactive) | inactive | inactive | inactive | inactive | inactive | inactive | inactive | – |
| CCCCCCCCCCC[C@@H](C[C@@H]1OC(=O)[C@H]1CCCCCC)OC(=O)[C@H](CC(C)C)NC=O | 13.4 µM (active) | inactive | – | inactive | inactive | inactive | inactive | 19 µM (active) | inactive | – | 6.74 µM (active) |
| S=c1nccc[nH]1 | inactive | inactive | 13.6% (inactive) | inactive | inactive | inactive | inactive | inactive | inactive | inactive | – |
| Oc1ccccc1O | 55.6 µM (active) and 49 µM (active) | inactive | – | inactive | inactive | inactive | inactive | inactive | inactive | inactive | 35.1 µM (active) and 24.5 µM (active) |

| Compound | Potency [1] | Potency [2] | max response [3] | Potency [4] | Potency [5] | Potency [6] | Potency [7] | Potency [8] | Potency [9] | Potency [10] | Potency [3] |
| --- | --- | --- | --- | --- | --- | --- | --- | --- | --- | --- | --- |
| CCCCCCCCCCCCCC[N+](C)(C)Cc1ccccc1 | 19.8 µM (active) and 9.52 µM (active) and 12.6 mM (active) | 55.8 µM (active) and 21.3 µM (active) | – | 39.5 µM (active) and 21.3 µM (active) and 17.8 mM (active) | 49.7 µM (active) and 23.9 µM (active) and 17.8 mM (active) | 24.9 µM (active) and 13.4 µM (active) | 39.5 µM (active) and 16.9 µM (active) and 17.8 mM (active) | 22.2 µM (active) and 15.1 µM (active) and 14.1 mM (active) | inactive | 39.5 µM (active) and 19 µM (active) and 17.8 mM (active) | 3.14 µM (active) and 3.01 µM (active) and 1.58 mM (active) |
| O=C(/C=C/c1ccc(O)c(O)c1)O[C@@H](C(=O)O)[C@@H](OC(=O)/C=C/c1ccc(O)c(O)c1)C(=O)O | inactive | inactive | 1.33% (inactive) | inactive | inactive | inactive | inactive | inactive | inactive | inactive | – |
| CC(N=C(NC#N)Nc1ccncc1)C(C)(C)C (stereo not drawn) | inactive | inactive | -0.652% (inactive) | inactive | inactive | inactive | inactive | inactive | inactive | – | – |
| CC(C)NC[C@@H](O)COc1ccc(CC(N)=O)cc1 | inactive | inactive | -0.295% (inactive) | inactive | inactive | inactive | inactive | inactive | inactive | inactive | – |
| CCN(CC)c1ccc2c(-c3ccc(S(=O)(=O)O)cc3S(=O)(=O)[O-])c3ccc(=[N+](CC)CC)cc-3oc2c1 | inactive | inactive | -15.9% (inactive) | inactive | inactive | inactive | inactive | inactive | inactive | inactive | – |
| C#C[C@]1(O)CC[C@H]2[C@@H]3[C@H](C)CC4=C(CCC(=O)C4)[C@H]3CC[C@@]21C | inactive | inactive | -25.5% (inactive) | inactive | inactive | inactive | inactive | inactive | inactive | inactive | – |
| O=C(O)[C@H](O)[C@@H](O)[C@H](O[C@@H]1O[C@H](CO)[C@H](O)[C@H](O)[C@H]1O)[C@H](O)CO | inactive | inactive | 11.3% (inactive) | inactive | inactive | inactive | inactive | inactive | inactive | inactive | – |
| CN(C)Cc1ccccc1O | inactive | inactive | 3.13% (inactive) | inactive | inactive | inactive | inactive | inactive | inactive | inactive | – |
| OCC(F)(F)F | inactive | inactive | 19.1% (inactive) | inactive | inactive | inactive | inactive | inactive | inactive | inactive | – |
| C#CC1(O)CC[C@H]2[C@@H]3CCC4=CCCC[C@@H]4[C@H]3CC[C@@]21C (stereo partly drawn) | 19.5 µM (active) and 21.3 µM (active) | 21.3 µM (active) | – | 21.9 µM (active) and 21.3 µM (active) | 34.7 µM (active) and 19 µM (active) | 23.9 µM (active) | 34.7 µM (active) and 19 µM (active) | 38.9 µM (active) and 21.3 µM (active) | inactive | 24.5 µM (active) and 21.3 µM (active) | 19.5 µM (active) and 19 µM (active) |
| Cc1cc(C)c(/C=C2\C(=O)Nc3ccccc32)[nH]1 | inactive | inactive | -3.94% (inactive) | 10.7 µM (active) | 16.9 µM (active) | inactive | 19 µM (active) | 19 µM (active) | inactive | 10.7 µM (active) | – |
| CCCCCCCCCCCCCC[N+](C)(C)C | 21.1 µM (active) and 6.91 µM (active) | 18.8 µM (active) and 54.9 µM (active) and inactive | – | 37.6 µM (active) and 48.9 µM (active) and 26.8 µM (active) | 16.8 µM (active) and 43.6 µM (active) and 23.9 µM (active) | 9.44 µM (active) and 19.5 µM (active) and 23.9 µM (active) | 10.6 µM (active) and 19.5 µM (active) and 23.9 µM (active) | 7.5 µM (active) and 15.5 µM (active) and 19 µM (active) | inactive | 29.9 µM (active) and 48.9 µM (active) and 26.8 µM (active) | 3.35 µM (active) and 4.89 µM (active) and 2.13 µM (active) |
| OC1CCCc2ccccc21 (stereo not drawn) | inactive | inactive | -0.638% (inactive) | inactive | inactive | inactive | inactive | inactive | inactive | inactive | – |
| O=c1[nH]c(=O)n([C@H]2C[C@H](O)[C@@H](CO)O2)cc1F | inactive | inactive | – | inactive | 6.01 µM (active) | inactive | 6.01 µM (active) | 5.35 µM (active) | inactive | inactive | 0.601 µM (active) |
| CCCCCCCCCCCCCCCC[N+](C)(C)CC | 21.9 µM (active) and 6.74 µM (active) | 55.1 µM (active) | – | 43.8 µM (active) and 23.9 µM (active) | 49.1 µM (active) and 23.9 µM (active) | 21.9 µM (active) and 21.3 µM (active) | 24.6 µM (active) and 21.3 µM (active) | 15.5 µM (active) and 19 µM (active) | inactive | 39 µM (active) and 21.3 µM (active) | 4.38 µM (active) and 3.38 µM (active) |
| Nc1nc2c(ncn2COCCO)c(=O)[nH]1 | inactive | inactive | 0.456% (inactive) | inactive | inactive | inactive | inactive | inactive | inactive | inactive | – |
| CC1(C)CCC[C@]2(C)[C@H]3CC(=O)O[C@]3(C)CC[C@@H]12 | inactive | inactive | -15.3% (inactive) | 49 µM (active) | inactive | inactive | inactive | inactive | inactive | 49 µM (active) | – |
| CC1(C)CC(O)CC(C)(C)N1 | inactive | inactive | -4.64% (inactive) | inactive | inactive | inactive | inactive | inactive | inactive | inactive | – |
